Where “and” joins values, the source holds several entries; their conditions need not be identical. Identical values can stand only once. Calls of active or inactive are those of the source.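 Rule for the calls, unless noted: active = mean z-score across replicates of 1.96 or higher in either the MELAS or the Rieske mutant cell line; inactive = the rest.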
Test: compounds altering HSF1 focus formation in cells – imaging, Selleck Cancer Library (AID 1347162; in the data active = plate-normalised HSF1 focus index below about 0.46)
Settings: human cells, HSF1 nuclear foci imaging, at 10 µM; SSMD: measured here: HSF1 foci SSMD mean; cell count: measured here: cell number; plate-normalised HSF1 focus index: stronger effect = lower value

Row | Structure (SMILES) | cell count | plate-normalised HSF1 focus index | SSMD
1 | CCC1=C[C@@H]2CN(C1)Cc1c([nH]c3ccccc13)[C@@](C(=O)OC)(c1cc3c(cc1OC)N(C)[C@H]1[C@@](O)(C(=O)OC)[C@H](OC(C)=O)[C@]4(CC)C=CCN5CC[C@]31[C@@H]54)C2 | 6320 | 1.08 (inactive) | 1.19
2 | Cc1ccc(Nc2nccc(N(C)c3ccc4c(C)n(C)nc4c3)n2)cc1S(N)(=O)=O | 7340 | 1.1 (inactive) | 1.61
3 | CNC(=O)c1ccccc1Sc1ccc2c(/C=C/c3ccccn3)n[nH]c2c1 | 7390 | 1.18 (inactive) | 5.16

Test: blockers of cellular phospholipid synthesis – cell-based, LOPAC library, screen 4, primary screen (AID 1347384; call rule not given here)
Settings: animal cells, phospholipid biosynthesis inhibition screen; at 10 µM

Row | Structure (SMILES) | outcome
4 | NCCCC(N)(C(=O)O)C(F)F (configuration not stated) | inactive
5 | COc1ccc2cccc(CCNC(C)=O)c2c1 | inactive
6 | CC(C)(C)C(=O)Oc1ccc(S(=O)(=O)Nc2ccccc2C(=O)NCC(=O)O)cc1 | inactive
7 | N[C@@H](Cc1c[nH]c2ccc(O)cc12)C(=O)O | inactive
8 | CCCCN(CCCC)CC(O)c1cc(Cl)cc2c1-c1ccc(Cl)cc1/C2=C/c1ccc(Cl)cc1 (configuration not stated) | inactive
9 | c1cnc2cc3c(cc2n1)C1CNCC3C1 | inactive

Test: MELAS cybrid and Rieske KO viability enhancers – cell-based, MELAS cybrids, Rieske KO mouse fibroblasts, CellTiter-Glo, primary screen (AID 1508586);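 note: z relative to plate mean and SD of compound and empty wells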
Settings: MELAS cybrid survival, low glucose, CellTiter-Glo 48 h; stronger effect = higher value

Row | Structure (SMILES) | z-score
10 | O=C(O)c1ccc(-n2nc(-c3ccccc3O)nc2-c2ccccc2O)cc1 | -0.00061 (inactive)
11 | COc1ccc(-c2ccc3cc(C(=O)O)ccc3c2)cc1C12CC3CC(CC(C3)C1)C2 | -0.222 (inactive) and -1.26 (inactive)
12 | COCCCN1CCC(NC(=O)c2cc(Cl)c(N)c3c2OCC3)CC1 | -0.321 (inactive) and -0.32 (inactive)
13 | CCOC(=O)c1c(C)n(C)c2ccc(O)cc12 | -0.277 (inactive)
14 | CN1CCCN=C1/C=C/c1cccs1 | 0.267 (inactive)
15 | Cc1ccc(C(=O)c2cc(O)c(O)c([N+](=O)[O-])c2)cc1 | -0.224 (inactive) and 0.125 (inactive) and 0.577 (inactive)
16 | Cc1nnc(C(=O)NC(C)(C)c2nc(C(=O)NCc3ccc(F)cc3)c(O)c(=O)n2C)o1 | -0.159 (inactive)
17 | Cc1ccccc1C(=O)Nc1ccc(C(=O)N2CCCC(O)c3cc(Cl)ccc32)c(C)c1 (configuration not stated) | 0.131 (inactive) and -0.387 (inactive)
18 | COc1ccc2cccc(CCNC(C)=O)c2c1 | 0.556 (inactive) and -0.393 (inactive)
19 | Cc1cc2c(cc1CC(=O)c1sccc1S(=O)(=O)Nc1onc(C)c1Cl)OCO2 | -0.207 (inactive)
20 | CCC1=C[C@@H]2CN(C1)Cc1c([nH]c3ccccc13)[C@@](C(=O)OC)(c1cc3c(cc1OC)N(C)[C@H]1[C@@](O)(C(=O)OC)[C@H](OC(C)=O)[C@]4(CC)C=CCN5CC[C@]31[C@@H]54)C2 | -2.16 (inactive)
21 | CC1(C)CCC(C)(C)c2cc(NC(=O)c3ccc(C(=O)O)cc3)ccc21 | 0.242 (inactive)
22 | Cc1ccc(Nc2nccc(N(C)c3ccc4c(C)n(C)nc4c3)n2)cc1S(N)(=O)=O | -0.327 (inactive) and -0.404 (inactive)
23 | CCOC(=O)c1ccc(C#Cc2ccc3c(c2)C(C)(C)CCS3)nc1 | 0.367 (inactive)
24 | CC(=O)OCC(=O)[C@@]12N=C(C)O[C@@H]1C[C@H]1[C@@H]3CCC4=CC(=O)C=C[C@]4(C)[C@H]3[C@@H](O)C[C@@]12C | 0.598 (inactive)
25 | O=P(O)(O)C(O)(Cn1ccnc1)P(=O)(O)O | -0.129 (inactive) and 0.228 (inactive)
26 | O=c1cc(O)c(Cl)c[nH]1 | -0.106 (inactive)
27 | N=C(N)c1ccc2cc(OC(=O)c3ccc(N=C(N)N)cc3)ccc2c1 | -0.205 (inactive)
28 | CC(C(=O)O)c1ccc2c(c1)CC(=O)c1ccccc1S2 (configuration not stated) | -0.314 (inactive)
29 | CN(C)C(=O)COC(=O)Cc1ccc(OC(=O)c2ccc(N=C(N)N)cc2)cc1 | -0.283 (inactive)
30 | CCCCc1oc2ccc(NS(C)(=O)=O)cc2c1C(=O)c1ccc(OCCCN(CCCC)CCCC)cc1 | -1.62 and -0.663 (inactive)

Same assay, conditions: Rieske KO mouse fibroblast survival, low glucose, CellTiter-Glo 72 h

Row | Structure (SMILES) | z-score
31 | O=C(O)c1ccc(-n2nc(-c3ccccc3O)nc2-c2ccccc2O)cc1 | -0.754
32 | COc1ccc(-c2ccc3cc(C(=O)O)ccc3c2)cc1C12CC3CC(CC(C3)C1)C2 | 0.947 and 0.282
33 | COCCCN1CCC(NC(=O)c2cc(Cl)c(N)c3c2OCC3)CC1 | -0.104 and -0.205
34 | CCOC(=O)c1c(C)n(C)c2ccc(O)cc12 | 0.616
35 | CN1CCCN=C1/C=C/c1cccs1 | -0.214
36 | Cc1ccc(C(=O)c2cc(O)c(O)c([N+](=O)[O-])c2)cc1 | -0.152 and -0.0292 and 1.07
37 | Cc1nnc(C(=O)NC(C)(C)c2nc(C(=O)NCc3ccc(F)cc3)c(O)c(=O)n2C)o1 | -0.0651
38 | Cc1ccccc1C(=O)Nc1ccc(C(=O)N2CCCC(O)c3cc(Cl)ccc32)c(C)c1 (configuration not stated) | -0.17 and 0.558
39 | COc1ccc2cccc(CCNC(C)=O)c2c1 | 0.28 and -0.0702
40 | Cc1cc2c(cc1CC(=O)c1sccc1S(=O)(=O)Nc1onc(C)c1Cl)OCO2 | -0.0127
41 | CCC1=C[C@@H]2CN(C1)Cc1c([nH]c3ccccc13)[C@@](C(=O)OC)(c1cc3c(cc1OC)N(C)[C@H]1[C@@](O)(C(=O)OC)[C@H](OC(C)=O)[C@]4(CC)C=CCN5CC[C@]31[C@@H]54)C2 | 1.89
42 | CC1(C)CCC(C)(C)c2cc(NC(=O)c3ccc(C(=O)O)cc3)ccc21 | -0.199
43 | Cc1ccc(Nc2nccc(N(C)c3ccc4c(C)n(C)nc4c3)n2)cc1S(N)(=O)=O | -0.2 and 1.1
44 | CCOC(=O)c1ccc(C#Cc2ccc3c(c2)C(C)(C)CCS3)nc1 | 0.684
45 | CC(=O)OCC(=O)[C@@]12N=C(C)O[C@@H]1C[C@H]1[C@@H]3CCC4=CC(=O)C=C[C@]4(C)[C@H]3[C@@H](O)C[C@@]12C | 1.06
46 | O=P(O)(O)C(O)(Cn1ccnc1)P(=O)(O)O | -0.459 and -1.13
47 | O=c1cc(O)c(Cl)c[nH]1 | -0.13
48 | N=C(N)c1ccc2cc(OC(=O)c3ccc(N=C(N)N)cc3)ccc2c1 | 0.234
49 | CC(C(=O)O)c1ccc2c(c1)CC(=O)c1ccccc1S2 (configuration not stated) | 0.988
50 | CN(C)C(=O)COC(=O)Cc1ccc(OC(=O)c2ccc(N=C(N)N)cc2)cc1 | 0.0145
51 | CCCCc1oc2ccc(NS(C)(=O)=O)cc2c1C(=O)c1ccc(OCCCN(CCCC)CCCC)cc1 | 1.98 and -1.01

— PubChem BioAssay
